Assay outcomes deposited in PubChem BioAssay by National Center for Advancing Translational Sciences (NCATS).
ClpP mod: qHTS Assay for Activators of ClpP; Potency, µM (highest dose often 57.5 µM), for the others: at the top dose activity change, negative = active; actives 1.9% (n = 340,000); purified B. subtilis ClpP, FRET peptide cleavage, 20 min; AID 651965, 2013; ATP-dependent Clp protease proteolytic subunit (Bacillus subtilis (strain 168)), P80244; active = well fitted falling curve with a large enough effect; inconclusive = small, poorly fitted or top-dose-only effect; inactive = no such curve, though single readings can be large or run the other way; also: potency is read from the fitted curve at half-maximal effect; the source files actives as falling curves though it sought activators and does not explain the sign; nearly all actives have a fitted effect of over 65% in size
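Buffer: 100 mM Tris/HCl pH8, 100 mM KCl, 0.05% low protease BSA, 2.5% glycerol, 0.01% Tween-20. ClpP 10 microg/mL final; 20 min RT; delta FRET normalized to ADEP and DMSO controls.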
LDHA inh: inhibitors of human lactate dehydrogenase A; P00338; purified LDHA, NADH/diaphorase-resazurin fluorescence; hits give low values; activity change, % (values are at about 110 or 230 µM); actives 0.15% (n = 480,000); AID 1347041; in the data active = activity change below about -30%; inconclusive = mostly about -25% to -30%;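 also: plate controls were DMSO wells for no effect and wells without enzyme for full effect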
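Enzyme activity of human lactate dehydrogenase 5 (2 nM; 0.06 mM NADH, 0.2 mM pyruvate, 5 min, RT) is measured via a resazurin/diaphorase fluorescence readout of residual NADH.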
mIDH1 inhibitor: inhibitors of human mutant IDH1 R132H. O75874. IDH1-R132H enzyme, NADPH consumption, diaphorase/resazurin fluorescence. Potency, µM (top dose mostly 76.6 µM), for the others: at the highest dose activity change, negative = inhibition, actives largely listed as inhibitors. actives 0.093% (n = 390,000); also: potency is read from the fitted curve at half-maximal effect; % is scaled to controls: 0 for no effect and ±100 for the full control effect; nearly all actives have a fitted effect of over 65% in size
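IDH1-R132H (0.5 ug/mL) preincubated 30 min with compound, then NADPH (0.016 mM) and alpha-KG (2 mM) added; 80 min at RT, pH 7.5. Remaining NADPH coupled via diaphorase/resazurin to fluorescence (540/590 nm); concentration-response curves normalized to no-enzyme control.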
RGS4 inh: blocks human RGS4-accelerated GTP hydrolysis; actives 0.039% (n = 390,000); Transcreener GDP fluorescence polarization, RGS4-accelerated GTP hydrolysis; Potency, µM (top dose mostly 114 µM), without a hit: at the highest dose activity change, negative = inhibition, most hits filed as inhibitors; AID 504845; also: potency is read from the fitted curve at half-maximal effect; % is scaled to controls: 0 for no effect and ±100 for the full control effect; nearly all actives have a fitted effect of over 75% in size
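MLSMR compounds (23 nl, pin-transferred) preincubated 10 min at room temperature with a 500nM (2x) first reagent, then RGS4 at 900nM (2x) plus Transcreener GDP mix added; fluorescence polarization (620/688 nm) read before and after 90 min at 30 °C.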
S-ASM inh: inhibitors of human secretory acid sphingomyelinase | AID 504937 | P17405 | Potency, µM (series often up to 57.5 µM), for inactives: at the highest dose activity change, negative = inhibition, actives largely listed as inhibitors | placental ASM, HMU-PC fluorogenic substrate, 60 min | actives 0.006% (n = 340,000); also: potency is read from the fitted curve at half-maximal effect
Target sequence (P17405 47-631 limits assumed): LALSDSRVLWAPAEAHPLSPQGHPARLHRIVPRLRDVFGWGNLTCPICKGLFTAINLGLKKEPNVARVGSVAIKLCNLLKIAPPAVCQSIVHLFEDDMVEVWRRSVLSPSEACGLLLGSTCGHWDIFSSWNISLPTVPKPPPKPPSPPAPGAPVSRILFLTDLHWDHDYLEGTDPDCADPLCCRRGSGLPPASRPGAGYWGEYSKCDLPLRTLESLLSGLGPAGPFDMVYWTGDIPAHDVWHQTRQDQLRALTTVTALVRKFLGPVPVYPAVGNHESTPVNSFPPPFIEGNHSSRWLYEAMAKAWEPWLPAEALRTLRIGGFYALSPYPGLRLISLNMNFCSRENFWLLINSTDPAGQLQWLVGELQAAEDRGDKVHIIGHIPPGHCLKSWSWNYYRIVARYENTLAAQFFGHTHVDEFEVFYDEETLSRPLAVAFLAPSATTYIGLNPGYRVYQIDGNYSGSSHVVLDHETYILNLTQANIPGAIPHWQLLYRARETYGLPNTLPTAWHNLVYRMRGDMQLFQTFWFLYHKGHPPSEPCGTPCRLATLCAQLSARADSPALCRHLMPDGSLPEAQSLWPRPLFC
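qHTS format. ASM enzyme prepared from human placenta hydrolyses the fluorogenic substrate HMU-PC0 (9 uM final) over 60 min at 37 °C after a 10 min compound preincubation.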
Mito fusion act: inhibitors of mitochondrial division or activators of mitochondrial fusion | Potency, µM (titrated, usually from 46.1 µM), without a hit: at the top dose growth rescue (activation), most hits filed as activators | S. cerevisiae fusion-defective mutant growth rescue, CellTiterGlo 48 h | actives 0.23% (n = 320,000); also: potency is read from the fitted curve at half-maximal effect; % of control where 0% means no effect; nearly all actives have a fitted effect of over 45% in size
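Growth-rescue viability read-out: after 48 h at the non-permissive 37C in glycerol/ethanol YPEG, yeast mitochondrial fusion mutants are measured by CellTiterGlo luminescence; compounds (23 nl pinned per well) restoring growth score as division inhibitors or fusion activators.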
Starred values were filed as active, the others as inactive; i = inactive; ? = inconclusive; . = no result given; ! = a repeat was not active; [ ] = another dose, or the depositor's remark. The entries come from a sample that favours hits as a whole. Unless noted, calls follow the shape of the dose curve; as a rule, active = well fitted curve in the direction sought with a large enough effect; inconclusive = small, poorly fitted or top-dose-only effect, or another doubt; inactive = no such curve, though single readings can be large; an effect the other way counts as inactive or inconclusive.

SMILES	ClpP mod	LDHA inh	mIDH1 inhibitor	RGS4 inh	S-ASM inh	Mito fusion act
COCC(C)NC(=O)COC(=O)c1nn(-c2ccccc2)cc1OC (stereo not given)	.	4	.	.	.	.
CC(Oc1cccc(Cl)c1)c1ccnc2nc(/N=C/N(C)C)nn12 (stereo not given)	.	-3	0%	-2%	16%	8%
CCN1CCN(CCCNC(=O)Cn2c(-c3cccs3)cc3cc(Cl)ccc32)CC1	32µM*	-2	-6%	-24%	.	.
CCCC(C)NC(=O)CSc1nc2ccccc2o1 (stereo not given)	.	-5	.	.	.	.
O=C(CSc1nnc(-c2cc(-c3cccs3)nc3ccccc23)o1)NC1CCCCC1	?	-9	3%	7%	268%	3%
COc1ccc(CC(=O)N(Cc2ccccc2)c2ccc(C)cc2)cc1S(=O)(=O)N1CCOCC1	25µM*	-4	2%	-2%	1%	-8%
CC(C)(C)c1ccc(OCc2nn3c(-c4ccncc4)nnc3s2)cc1	.	4	.	.	.	.
CC(=O)NCCNC(=O)c1ccc2ccccc2n1	.	-31*	.	.	.	.
Cc1ccnc(SCC(=O)c2ccc([N+](=O)[O-])cc2)n1	16µM*	-10	-1%	-35%	4%	2%
CCCNC(=O)C(C)NC(=O)CCc1c[nH]c2ccccc12 (stereo not given)	.	-8	.	.	.	.
COc1ccc(Nc2c(-c3ccco3)nc3ccc(C)cn23)cc1	-27%	-2	-4%	-15%	259%	-4%
COc1ccc(NC(=O)CN(C)C(=O)/C=C/c2ccc(OCc3ccccc3)cc2)cc1	28µM*	-3	-1%	-30%	-5%	0%
COc1cc(/C=C(\CC(=O)O)c2nc3ccccc3s2)ccc1OCC(=O)Nc1ccccc1F	-26%	-35*	-3%	-42%	29%	.
CCOC(=O)c1c(NC(=O)C2C3CCC(O3)C2C(=O)O)sc2c1CCC(CC)C2 (stereo not given)	.	-11	4%	13%	6%	-1%
COC(=O)c1[nH]c2ccccc2c1NC(=O)Oc1ccccc1	28µM*	2	2%	-19%	86%	-1%
O=C(NC1CCCC1)C(c1ccc(O)cc1)N(CC1CCCO1)C(=O)C1COc2ccccc2O1 (stereo not given)	-3%	-2	11%	14%	-5%	1%
CCn1c(SCC(=O)N(C)CC(=O)Nc2ccc(OC)cc2)nnc1-c1ccco1	-5%	0	5%	-34%	3%	1%
COc1cc2cc(CN(CCO)C(=O)c3cccs3)c(=O)[nH]c2cc1OC	32µM*	0	2%	0%	15%	2%
Cc1cc(C(=O)OC(C)C(=O)NC(N)=O)c2ccccc2n1 (stereo not given)	.	-32*	.	.	.	.
COC(=O)c1ccc(COc2ccc(C3C4=C(CCCC4=O)Nc4onc(C)c43)cc2)cc1 (stereo not given)	28µM*	-3	0%	12%	92%	0%
COc1ccc(/C=C/C(=O)Nc2cccc(S(=O)(=O)N3CCOCC3)c2)cc1OC	28µM*	7	3%	-53%	1%	-12%
Cc1c(C=O)c(C)n(-c2cccc(Cl)c2)c1C	.	3	.	.	.	.
CN(C)CCCC1(O)c2ccccc2CCc2ccccc21	.	-5	1%	-15%	1%	-6%
CCO/C=C1\C(=O)N(c2ccccc2)C(=O)c2ccccc21	32µM*	-1	-2%	11%	195%	4%
CCC(C)[C@H](NC(=O)NCCc1ccc(F)cc1)C(=O)O (stereo not given in full)	.	3	.	.	.	.
COc1ccc(C(=O)C[n+]2ccc(Cl)c3ccc(Cl)cc32)cc1	0%	-60*	.	.	.	.
Cc1cccc(C(=O)Nc2cc3nn(-c4ccc(C(C)C)cc4)nc3cc2C)c1	10µM*	-9	-6%	17%	.	.
O=C(CSc1nc2c(c(C(F)(F)F)n1)CCc1ccccc1-2)NC1CCCC1	.	6	.	.	.	.
CCOC(=O)c1cc(C#N)c(Oc2ccccc2)nc1-c1ccccc1	-7%	-2	3%	15%	-6%	13µM*
